Shown are actives, neighbours in structure and some others; about 19% of the full set was active somewhere.
TGFb inhibitor: TGF-b pathway inhibition; HepG2 CAGA-GFP TGF-b/SMAD3 reporter, GFP fluorescence, 18 h; TGF-beta stimulated, 500 pg/mL final; Potency, µM (highest dose often 46.1 µM), inactives show at the top dose activity, negative = inhibition, actives largely listed as inhibitors; 410,000 compounds, 1.2% hits; further: potency means the concentration at half of the fitted maximal effect; on the % scale 0 is the no-effect control and ±100 the full control effect; nearly all actives have a fitted effect of over 65% in size
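Inhibition was scored as loss of TGF-beta-induced (500 pg/mL final, 18 hours, 37 degrees C) GFP in HEPG2 cells carrying a CAGA-GFP reporter, in DMEM with 1% FBS. Well GFP was summed per cell; Activity was normalised to unstimulated and stimulated DMSO wells, then concentration-response fitting.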
IL-1B inflam inh: blocks inflammasome-driven IL-1 beta release; activity change, % at 57.5 µM; THP-1 LPS/ATP IL-1B secretion, AlphaLISA, 16 h; active compounds read low; AID 743279; 360,000 compounds, 4.7% hits; in the data active means activity change below about -50%; inconclusive means mostly about -30% to -49%; further: on the % scale 0 is the no-effect control and ±100 the full control effect
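Secreted IL-1B measured by AlphaLISA bead assay after 16 h compound exposure of THP-1 cells; compounds (final up to 57.5 uM) added 1 h before LPS (250 ng/mL) and ATP (1.25 mM) stimulation; lower signal means less secretion.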
TDP1 cell noCPT: qHTS for Inhibitors of human tyrosyl-DNA phosphodiesterase 1 (TDP1): qHTS in cells in absence of CPT | DT40 Tdp1-/- hTDP1 cells, no CPT, ATP luminescence, 48 h | 420,000 compounds, 15% hits | AID 686978, 2013 | Potency, µM (highest dose often 46.2 µM), inactives show top-dose activity change, negative = growth inhibition, usual class: inhibitors; further: potency means the concentration at half of the fitted maximal effect; on the % scale 0 is the no-effect control and ±100 the full control effect; nearly all actives have a fitted effect of over 55% in size
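Chicken DT40 Tdp1-/- cells complemented with human TDP1, screened without camptothecin (DMSO vehicle only), 400 cells/well. Compounds pin-transferred, cells incubated at 37 °C for at least 48 hr. Growth read as ATP-dependent luminescence (CellTiter-Glo, 30 min at RT).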
HepG2 tox: kills HepG2 cells in TGF-b inhibitor counter-screen | 410,000 compounds, 0.76% hits | Potency, µM (doses to about 46.1 µM), for inactives: at the highest dose activity change, negative = cytotoxicity, actives largely listed as cytotoxic | AID 588856 | HepG2 CAGA-GFP viability, ATP luminescence, 18 h; further: potency means the concentration at half of the fitted maximal effect
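HepG2 CAGA-GFP cells (1000/well, DMEM with 1% FBS) received compound, then TGF-beta at 500 pg/mL final, and were incubated 18 hours at 37 degrees C. Viability was read by CellTiter-Glo luminescence. Media-only wells were set as complete cell-killing and DMSO as no toxicity.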
TDP1 inh: inhibitors of human tyrosyl-DNA phosphodiesterase TDP1; Q9NUW8; recombinant TDP1, AlphaScreen DNA substrate cleavage; Potency, µM (series often up to 130 µM), inactives show top-dose activity change, negative = inhibition, usual class: inhibitors; 350,000 compounds, 0.28% hits; AID 485290; further: potency means the concentration at half of the fitted maximal effect; on the % scale 0 is the no-effect control and ±100 the full control effect; nearly all actives have a fitted effect of over 40% in size
Target sequence (Q9NUW8 whole entry, looked up): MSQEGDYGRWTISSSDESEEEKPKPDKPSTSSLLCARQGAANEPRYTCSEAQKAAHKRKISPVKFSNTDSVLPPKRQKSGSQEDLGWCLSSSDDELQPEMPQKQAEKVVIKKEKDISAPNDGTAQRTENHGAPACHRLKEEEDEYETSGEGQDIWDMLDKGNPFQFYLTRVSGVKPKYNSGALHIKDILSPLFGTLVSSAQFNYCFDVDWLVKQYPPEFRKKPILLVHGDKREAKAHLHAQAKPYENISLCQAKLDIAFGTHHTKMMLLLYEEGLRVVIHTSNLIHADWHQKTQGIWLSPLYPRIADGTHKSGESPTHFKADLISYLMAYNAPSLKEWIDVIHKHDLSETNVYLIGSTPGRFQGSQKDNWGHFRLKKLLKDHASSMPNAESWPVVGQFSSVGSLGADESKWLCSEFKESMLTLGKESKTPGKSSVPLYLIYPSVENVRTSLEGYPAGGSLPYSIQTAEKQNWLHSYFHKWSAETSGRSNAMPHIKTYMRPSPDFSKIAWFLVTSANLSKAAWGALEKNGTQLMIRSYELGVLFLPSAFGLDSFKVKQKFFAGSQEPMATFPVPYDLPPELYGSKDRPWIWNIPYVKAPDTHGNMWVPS
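Tdp1 1 nM final; 15 min RT w/ cpd; substrate 15 nM, 5 min; beads 10 ug/ml, 10 min; AlphaScreen read. Neg ctrl: no enzyme.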
TDP1 cell CPT: DT40-hTDP1 cell growth loss with CPT; Potency, µM (series often up to 46.2 µM), without a hit: top-dose activity change, negative = growth inhibition, usual class: inhibitors; chicken DT40 Tdp1-/-;hTDP1 cells + 20 nM CPT, ATP luminescence, 48 h; AID 686979; 420,000 compounds, 12% hits; further: potency means the concentration at half of the fitted maximal effect; on the % scale 0 is the no-effect control and ±100 the full control effect; nearly all actives have a fitted effect of over 55% in size
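Chicken DT40 Tdp1-/- cells complemented with human TDP1, 400 cells/well, exposed to compounds plus 20 nM camptothecin for at least 48 h at 37 C; viability read as ATP content by CellTiter-Glo luminescence.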
Active calls of the source: *; i = inactive; ? = inconclusive; . = no result shown; ! = a repeat was not active; [ ] = remark or other dose. Unless noted, the call rests on the fitted dose curve; in most records, active means well fitted curve in the direction sought with a large enough effect; inconclusive means small, poorly fitted or top-dose-only effect, or another doubt; inactive means no such curve, though single readings can be large; an effect the other way counts as inactive or inconclusive.

SMILES	TGFb inhibitor	IL-1B inflam inh	TDP1 cell noCPT	HepG2 tox	TDP1 inh	TDP1 cell CPT
CN1CCN(c2ncc3nc(-c4cn(C)c5ccccc45)c(=O)n(Cc4cccs4)c3n2)CC1	.	.	0.37µM*	.	.	1.6µM*
Nc1ccc(/C=C/c2ccnc3ccccc23)cc1	-5%	.	11µM*	-28%	.	10µM*
NC(=O)c1ccc[n+](Cc2ccc(-c3ccccc3)cc2)c1	-1%	-3	-1%	-6%	.	1%
O=C(Cn1nc(C(=O)O)c2ccccc2c1=O)Nc1cc(S(=O)(=O)N2CCCCC2)ccc1Cl	-12%	4	0%	1%	0%	-11%
CC(=O)N1N=C(c2ccc(Cl)cc2)CC1c1ccc([N+](=O)[O-])cc1 (centres undefined)	-2%	-13	?	1%	.	?
CCOc1ccccc1N1C(=O)CC(Sc2n[nH]c(-c3ccccc3)n2)C1=O (centres undefined)	?	0	0.65µM*	-42%	9%	0.65µM*
Cc1ccc(NC(=S)NC2CC3CCCC(C2)N3Cc2cccs2)cc1 (centres undefined)	-5%	-74*	18µM*	-24%	2%	?
Cc1sc(NC(=O)c2ccc(OCC(C)C)cc2)c(C(N)=O)c1-c1ccc(Cl)cc1Cl	-21%	-17	7.3µM*	-4%	-1%	9.2µM*
O=[N+]([O-])c1c(NCc2ccccc2)cc(N2CCc3ccccc3C2)c2nonc12	-20%	-5	21µM*	-33%	3%	?
O=C(NCc1nnc(SCC(=O)N2CCCC2)o1)c1ccc(F)cc1	5%	i	18%	-7%	5%	8%
COc1ccc(Nc2cc(C)nc3ncnn23)c(OC)c1	4%	29	0%	1%	3%	-1%
Cc1ccccc1OCc1ccc(-c2nc(C#N)c(NCCCN(C)C)o2)o1	?	.	?	-60%	2%	?
Cc1ccc(-c2nnc(SC(C)C(=O)NCc3ccco3)n2C)cc1 (centres undefined)	-12%	.	-13%	-9%	.	-1%
COc1ccc(CN2C(=O)c3oc4ccccc4c(=O)c3C2c2ccc(O)cc2)cc1 (centres undefined)	-27%	.	-20%	-19%	2%	16%
CC(CN1CCc2nnc(CNC(=O)c3cccc(F)c3)n2CC1)c1ccccc1 (centres undefined)	.	.	?	.	.	-3%[9.04 µM]
CCN(CC)c1c2c(c(C#N)c3nc4ccccc4n13)CCC2	10%	19	?	-32%	0%	-18%
CC1=NN(C(=O)Cc2ccc([N+](=O)[O-])cc2)C(O)(C(F)(F)C(F)(F)F)C1 (centres undefined)	11µM*	71	?	-70%	4%	?
CC(=C/c1ccccc1)/C=N/NC(=O)c1ccc2nc[nH]c2c1	2%	-14	?	1%	0%	-24%
Cc1cccc(NC(=O)C2CCN(S(=O)(=O)c3cccc4nsnc34)CC2)c1	?	-10	-18%	-21%	-2%	6%
COc1ccc(C)cc1NC(=O)C1CCN(S(=O)(=O)c2ccc3[nH]c4c(c3c2)CCCCC4)CC1	?	.	?	15%	5%	-25%
Cc1nc(Nc2ccc(S(N)(=O)=O)cc2)sc1-c1ccccc1	?	-80*	18µM*	-121%	.	?
O=C(NCC1CCCCC1)c1cccc(-c2ccc(O)cc2)c1	13µM*	-53*	21µM*	-78%	-1%	?
CCn1cc(C(=O)O)c(=O)c2cc(F)c(N3CCN(C(=O)Nc4ccccc4)CC3)cc21	5%	?	23µM*	-7%	0%	21µM*
O=C1CC[C@@H]2CC3(C[C@@H]4CCN1[C@H]24)Nc1cc(Cl)ccc1NC3=NC1CCCCC1 (some centres undefined)	?	-13	-22%	-44%	.	0%
CCC(C)(C)n1nnnc1C(c1ccc2ncccc2c1)N1CCN(Cc2ccc3c(c2)OCO3)CC1 (centres undefined)	-1%	0	-4%	-5%	-2%	-2%
SMILES	TGFb inhibitor	IL-1B inflam inh	TDP1 cell noCPT	HepG2 tox	TDP1 inh	TDP1 cell CPT
COc1ccc(NC(=O)C2CCCN(c3ncnc4onc(-c5ccc(F)cc5)c34)C2)cc1 (centres undefined)	1%	0	?	11%	2%	?
Cc1ccc(-c2ccccc2NC(=O)CCl)o1	-9%	-59*	21µM*	-6%	11%	15µM*
CCn1nc(-c2ccccc2C)nc2c(=O)n(C)c(=O)nc1-2	0.89µM*	.	1µM*	0.63µM*	3%	1µM*
C=C1C(=C/C=C2\CCC[C@]3(C)[C@@H]([C@H](C)CCCC(C)C)CC[C@@H]23)C[C@@H](O)C[C@@H]1O	.	.	11µM*	.	.	?
COc1cc(C(=O)N[C@H](C(=O)OCC(=O)NC2CCCCCC2)C(C)C)cc(OC)c1OC	-23%	51	2%	-33%	0%	?
O=[N+]([O-])c1cccc(-c2cnc3ccccc3n2)c1	?	28	-14%	5%	.	4%
O=C(NCCCN1CCN(c2ccccc2F)CC1)c1nnc(Cc2ccc(Cl)cc2Cl)o1	11µM*	.	15µM*	-62%	0%	21µM*
Cc1ccc2c(=O)[nH]c(Nc3nc(C)cc(-c4ccccc4)n3)nc2c1	20%	-21	12µM*	-5%	-3%	10µM*
CC(=O)C1=CCC(c2ccc(Cl)cc2)N(S(=O)(=O)c2ccc(C)cc2)C1 (centres undefined)	?	-57*!	16µM*	-2%	.	?
Cn1ccc2c(N(Cc3ccccc3)Cc3ccccc3)cc3c(c21)C1CCC3C1 (centres undefined)	-17%	12	18µM*	-26%	.	18µM*
O=C(OC1CCCCC1=O)c1cc(S(=O)(=O)N2CCOCC2)ccc1F (centres undefined)	-1%	-2	16%	-3%	3%	-13%
Cc1cc([N+](=O)[O-])c2ccccc2c1NS(=O)(=O)c1ccccc1	?	8	-22%	-26%	.	6%
O=C(c1sccc1-c1ccccc1)N1CCN(S(=O)(=O)c2ccccc2)CC1	-2%	6	23µM*	26%	5%	?
COc1ccc(NC(=O)CN2CCN(CC(=O)Nc3ccccc3F)CC2)c(OC)c1	?	-12	?	-38%	-1%	23µM*
O=Cc1cccnc1SCc1ccccc1	20%	54	1.5µM*	-35%	.	2.3µM*
CC1=CC(=O)C2C(C)(C)CCC[C@@]2(C)[C@@]1(O)CCc1ccoc1 (some centres undefined)	.	.	?	.	7%[56.1 µM]	?

Source: PubChem (National Center for Advancing Translational Sciences (NCATS))
